# KB-V1 MDR tox: kills drug-selected multidrug resistant KB-V1 cells; KB-V1 MDR cells viability, CellTiter-Glo, 72 h; Potency, µM (top dose mostly 46.1 µM), actives largely listed as cytotoxic; 3.4% of 400,000 active; further: nearly all actives have a fitted effect of over 60% in size
#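 In this primary screen, KB-V1 cells overexpressing P-gp are incubated with library compounds (lowest to highest concentration) for 72 h at 37 degrees C before a luminescent ATP viability read.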
# ELG1 repair inh: blocks ELG1-dependent DNA repair in HEK293T cells; HEK293T ELG1-luciferase reporter, luminescence, 16 h; DNA damage induced by 5-fluorouridine; Potency, µM (titrated, usually from 46.1 µM), actives largely listed as inhibitors; 2.3% of 330,000 active; further: nearly all actives have a fitted effect of over 55% in size
#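 In this reporter screen, reduction of luminescence relative to DMSO vehicle indicated activity. Compounds and 5-fluorouridine were added together to 2,000 cells per well, incubated for 16 hr at 37 °C, then developed with ONE-Glo.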
# KB-3-1 tox: KB-3-1 parental cell cytotoxicity. Potency, µM (series often up to 46.1 µM), actives largely listed as cytotoxic. KB-3-1 viability, CellTiter-Glo ATP luminescence, 72 h. 1.4% of 400,000 active; further: nearly all actives have a fitted effect of over 60% in size
#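 Cells are dispensed, compounds pinned in, plates held at 37 °C for 72 h, then CellTiter-Glo is added and luminescence read after 10 minutes. Cell line: parental KB-3-1 in phenol-red-free DMEM, 10% FBS.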
# SW480 rereplic: induces DNA re-replication in SW480 colon adenocarcinoma cells. AID 624297. SW480 DNA re-replication, Hoechst DNA content imaging, 48 h. 1.8% of 340,000 active. Potency, µM (series often up to 46.1 µM), usual class: activators; further: nearly all actives have a fitted effect of over 55% in size
#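 Compounds, transferred as 23 nL by pin tool, were incubated with cells for 48 hr; DNA content per nucleus was then quantified by Hoechst staining and fluorescence plate imaging.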
# MCF10A rereplic: inducers of DNA re-replication in MCF 10A breast cells; MCF 10A DNA re-replication, Hoechst nuclear intensity, 48 h; Potency, µM (highest dose often 46.1 µM), most hits filed as activators; 2.9% of 350,000 active; AID 624296; further: nearly all actives have a fitted effect of over 50% in size
# Numbers stand for hits; i = inactive; ? = inconclusive; nt = not tested or not shown; [ ] = remark or other dose. Most compounds without a hit are left out; they make up all but 8.2% or so of the library. The call rests on the fitted dose curve; in most records, active means well fitted curve in the direction sought with a large enough effect; inconclusive means small, poorly fitted or top-dose-only effect, or another doubt; inactive means no such curve, though single readings can be large; an effect the other way counts as inactive or inconclusive.
SMILES,KB-V1 MDR tox,ELG1 repair inh,KB-3-1 tox,SW480 rereplic,MCF10A rereplic
Cc1cc(C(=O)NNC(=O)Cc2ccc(Cl)cc2)c(C)o1,i,i,i,i,i
CCOc1cc(C)c(S(=O)(=O)Nc2ccc(Cl)cn2)cc1C,?,i,i,i,23µM
Nc1c(C(=O)NC2CCCC2)c2nc3ccccc3nc2n1N,i,i,i,i,?
CCCCNC(=O)C1(C)CCN1C(=O)c1cc(C)n(C(C)(C)C)n1 (stereo unspecified),i,nt,i,nt,nt
c1ccc2c(Nc3nc(-c4ccncc4)nc4ccccc34)cccc2c1,i,?,i,29.1µM,23.1µM
Cc1ccc2nc(-c3ccc(Cl)cc3)c(Cc3ccccn3)n2c1,?,nt,i,nt,nt
CCN(CC)CCNC(C(=O)Nc1cc(C(F)(F)F)ccc1Cl)c1ccccc1 (stereo unspecified),?,i,i,i,?
CCN(CC)S(=O)(=O)c1ccc(C(=O)Nc2nc3c(Cl)cc(Cl)cc3s2)cc1,i,nt,21µM,nt,nt
COc1ccc(C(=O)COC(=O)c2ccc(N(C)C)cc2)cc1,i,i,i,?,i
COc1ccc(NC(=O)CSCc2cc(=O)c3cc(C)ccc3[nH]2)cc1,?,nt,i,nt,nt
CCc1nc2ccc(C(=O)NCCN3CCOCC3)cn2c1N(C=O)Cc1ccc(OC)cc1,i,nt,i,nt,nt
CC1(C(=O)NS(=O)(=O)c2ccc(F)cc2F)CCN1C(=O)C1(c2ccc(Cl)cc2)CC1 (stereo unspecified),i,nt,i,nt,nt
COc1cc(OC)cc(-c2nnc(NC(=O)CCS(=O)(=O)c3ccc(C)cc3)o2)c1,i,i,i,?,4.6µM
CC(Oc1ccc(C(=O)c2ccccc2)cc1)C(=O)N1CCOCC1 (stereo unspecified),i,i,i,i,i
O=S(=O)(Nc1cccc(CO)c1)c1cccs1,i,i,0.21µM,i,i
COC(=O)c1ccccc1NC(=O)N1CCN(C(=O)c2ccco2)CC1,7.31µM,i,?,i,i
COc1ccc(NC(=O)/C(N=Nc2ccc(Cl)c(S(=O)(=O)Nc3ccc(Cl)cc3)c2)=C(\C)O)cc1,i,i,i,i,i
CCN1CCN(c2cc(C)c3cc(NC(=S)N4CCC5(CC4)OCCO5)ccc3n2)CC1,i,i,?,i,i
CCOC(=O)C1=C(C)N(c2ccc(OCC)cc2)C(=O)/C1=C\c1ccco1,i,?,i,i,16.4µM
COc1ccc(S(=O)(=O)N2CCC(C(=O)c3ccc4c(c3)OCCO4)CC2)cc1,i,i,?,i,i
Clc1ccc(Nc2ncnc3ccc(Br)cc23)cc1,10µM,?,i,i,?
CSc1ccc(C(=O)N2CCC(n3nccc3NC(=O)C3CC3)CC2)cc1,i,i,i,i,i
Cn1c(-c2ccccc2)c(Sc2ccccc2)c2cc(-c3ccc4[nH]ccc4c3)ccc21,i,nt,i,nt,nt
CC(C)n1nccc1N(Cc1ccc(Br)cc1)S(=O)(=O)c1ccccc1,?,?,?,i,i
O=S(=O)(Nc1nc2ccccc2nc1Nc1ccc2c(c1)OCO2)c1ccc(F)cc1,5.8µM,i,?,i,i
SMILES,KB-V1 MDR tox,ELG1 repair inh,KB-3-1 tox,SW480 rereplic,MCF10A rereplic
COc1ccc(S(=O)(=O)Nc2cccc(-c3ccc4nncn4n3)c2)cc1F,?,i,i,5.17µM,5.8µM
Cc1ccc(C(=O)NC(=S)Nc2cccc3c(C)cc(C)nc23)cc1,15µM,i,?,i,?
COc1ccc(C(=O)N2CCN(Cc3cc(OC)ccc3OC)CC2)cc1,i,i,i,i,i
O=C(Nc1nnc(-c2ccccc2Cl)o1)c1ccco1,16µM,?,i,12µM,i
Cc1cccc(Cn2nnc3c2C(=O)c2ccccc2C3=O)c1,6.3µM,?,?,?,i
CCOC(=O)[C@]12CCC=C1N(Cc1ccc3c(c1)OCO3)C(=O)[C@H](CC(=O)NCC13CC4CC(CC(C4)C1)C3)C2,23.1µM,nt,?,nt,nt
COc1cc(OC)cc(C(=O)Nc2ccc(C(=O)Nc3ccccc3OC)cc2)c1,?,16µM,?,?,?
CCc1ccc(NC(=O)C2=CC=CN3CCS(=O)(=O)N=C23)cc1,i,?,i,i,i
CN(C)c1ccc(/C=C2\CCC/C(=C\c3ccccc3)C2=O)cc1,18µM,?,i,i,18µM
Clc1cccc(OCCN2CCNCC2)c1,i,i,i,18.4µM,i
COc1ccc(-c2c(C#N)c(N)nc3c2CCC3)cc1,?,i,i,21µM,2.9µM
Cc1cc(C)n(-c2n[nH]c(=O)c3ccccc23)n1,i,i,i,i,i
O=C(Nc1c(C(=O)Nc2ccc(F)cc2)oc2ccccc12)c1ccccc1F,i,nt,i,nt,nt
COc1cccc2cc(C(=O)NCCc3c(C)[nH]c4ccc(Br)cc34)c(=O)oc12,i,nt,i,nt,nt
COc1ccc(C2=Nn3c(nnc3-c3ccccc3Cl)SC2)cc1OC1CCOC1 (stereo unspecified),?,?,13µM,?,?
CCCCNc1nc2ccccc2c2nc(-c3ccccc3)nn12,i,nt,i,nt,nt
Cc1cccc(C)c1NC(=O)CNC(=O)c1c(C)nn(-c2ccccc2)c1Cl,i,i,i,i,i
O=C(Oc1c(CN2CCOCC2)cc(Cl)c2cccnc12)c1ccccc1Br,?,8.2µM,?,3.26µM,?
COc1cc(/C=C2/SC(=Nc3ccc(O)cc3)NC2=O)cc(OC)c1O,i,i,?,21µM,?
Brc1ccc2c(ccc[n+]2CCc2ccccc2)c1,i,nt,?,nt,nt
COc1cc(C)c(/C=C(\C#N)C(=O)Nc2cccc(C)c2)cc1C(C)C,i,i,i,i,20.6µM
CCCCCC(=O)NNC(=O)c1c(O)c2ccccc2n(CC)c1=O,23µM,i,?,?,?
COc1cc2c3nnc(-c4ccc(F)cc4)c-3cn(Cc3cccc(C)c3)c2cc1OC,i,i,?,21µM,?
N/C(=N\NS(=O)(=O)c1ccccc1C(F)(F)F)c1ccccn1,i,?,i,?,i
CCN(CC)C(=O)COc1c(-c2ccco2)oc2ccccc2c1=O,i,?,i,i,?
CCC(C)C(=O)OC1CCC=C2C=CC(C)C(CCC3CC(O)CC(=O)O3)C21 (stereo unspecified),18µM,nt,13µM,?,i
CCc1ccc(NC(=S)N(Cc2ccc(Cl)cc2)Cc2ccc(C(=O)O)cc2)cc1,i,?,i,i,i
O=C(CSc1nc(C2CC2)nc2sc3c(c12)CCCC3)NCc1ccco1,i,i,i,i,16µM
Cc1ccc(S(=O)(=O)c2c(N)n(Cc3ccco3)c3nc4ccccc4nc23)cc1,i,i,?,?,?
